Measured values published in the supplement of paper PMC13380429.

The compounds below were run on Vero E6 infected with SARS-CoV-2 (assay: inhibition of SARS-CoV-2 cytopathic effect; higher = more antiviral protection, active = above 15). Settings: 1 nM; 48 h.

SMILES | inhibition of SARS-CoV-2 cytopathic effect
C[C@H](Cc1ccc(OCC(=O)O)cc1)NC[C@H](O)c1cccc(Cl)c1 | -1% (inactive)
COc1cc2ncnc(Sc3nnc(C)s3)c2cc1OC | -1.42% (inactive)
C[C@H](CSC(=O)c1ccccc1)C(=O)N1C[C@@H](Sc2ccccc2)C[C@H]1C(=O)O [zofenopril-calcium] | 0.93% (inactive)
Cc1ccccc1-c1cc(N2CCN(C)CC2)ncc1N(C)C(=O)C(C)(C)c1cc(C(F)(F)F)cc(C(F)(F)F)c1 [netupitant] | 0.76% (inactive)
Oc1ccc(O)cc1 [hydroquinone] | -0.8% (inactive)
CN(C)CCN1C(=O)c2cccc3cc(NC(N)=O)cc(c23)C1=O [unbs-5162] | -0.12% (inactive)
CC1(COc2ccc(CC3SC(=O)NC3=O)cc2)CCCCC1 (stereo unspecified) [ciglitazone] | -1.15% (inactive)
CCN(Cc1ccc(Cl)nc1)/C(=C/[N+](=O)[O-])NC [nitenpyram] | 0.79% (inactive)
N=C(N)N/N=C/c1c(Cl)cccc1Cl [guanaben-acetate] | -2.82% (inactive)
CO[C@@H]1[C@H](O)[C@@H](CO)O[C@H]1n1cnc2c(NC3CCCCC3)ncnc21 | -0.97% (inactive)
CN1CCC(=C2c3ccccc3CC(=O)c3sccc32)CC1 [ketotifen] | 1.19% (inactive)
CCOC(=O)C1=C[C@@H](OC(CC)CC)[C@H](NC(C)=O)[C@@H](N)C1 [oseltamivir-phosphate] | -2.66% (inactive)
CCCc1nc(C(C)(C)O)c(C(=O)O)n1Cc1ccc(-c2ccccc2-c2nnn[nH]2)cc1 [olmesartan] | 1.89% (inactive)
O=C1CS[C@@H](c2ccccc2Cl)c2cc(Cl)ccc2N1 (racemic) | 1.66% (inactive)
COc1cc(/C=C(\C#N)C(N)=O)cc(CSc2nc3ccccc3s2)c1O [tyrphostin-AG-825] | 2.84% (inactive)
COc1cc(C(=O)N2CCC(N3CCN(C)CC3)CC2)ccc1Nc1ncc2c(n1)N(C)c1ccccc1C(=O)N2C | 0.64% (inactive)
O=C1NC(=O)[C@@]2(CCOc3ccc(F)cc32)N1 [sorbinil] | -0.44% (inactive)
OCCCNc1cc(-c2ccnc(Nc3cccc(Cl)c3)n2)ccn1 | 1.32% (inactive)
CN1CCC(CNc2ccc3ncc(-c4cccc(OC(F)(F)F)c4)n3n2)CC1 | 2.01% (inactive)

SMILES | inhibition of SARS-CoV-2 cytopathic effect
CC1CCC(NC(=O)N(CCCl)N=O)CC1 (stereo unspecified) [semustine] | 1.43% (inactive)
O=C(NC1CCC1)c1ccc(C#Cc2cccc(F)c2)nc1 | 0.19% (inactive)
O=C(/C=C/c1ccc2c(c1)OCO2)N1CCCCC1 [ilepcimide] | 0.84% (inactive)
COCC(=O)O[C@]1(CCN(C)CCCc2nc3ccccc3[nH]2)CCc2cc(F)ccc2[C@@H]1C(C)C [mibefradil] | -2.83% (inactive)
CC[N+](C)(CC)CCOC(=O)C(O)(c1ccccc1)C1CCCCC1 (stereo unspecified) [oxyphenonium] | -1.8% (inactive)
CN1Cc2ccccc2[C@@H]2c3cccc4[nH]cc(c34)C[C@H]21 | 0.05% (inactive)
Cc1ccc(C[N+](C)(C)C)o1 [5-methylfurmethiodide] | -1.33% (inactive)
O=C(O)CCCCCCNC1c2ccccc2CCc2ccccc21 [amineptine] | -0.8% (inactive)
c1cc(-c2cnn3cc(-c4ccc(OCCN5CCCCC5)cc4)cnc23)ccn1 [dorsomorphin] | -2.38% (inactive)
O=c1cccc2n1C[C@@H]1CNC[C@H]2C1 [cytisine] | 1.86% (inactive)
CC[C@H]1CN2CCc3cc(OC)c(OC)cc3[C@@H]2C[C@@H]1C[C@H]1NCCc2cc(OC)c(OC)cc21 [emetine] | 1.59% (inactive)
CCNC(C)CN1CCc2c(c(=O)oc3ccccc23)C1 (stereo unspecified) | -2.32% (inactive)
N#C/C(=C\c1cn(-c2ccccc2)c2ccccc12)C(=O)O | -0.26% (inactive)
CCOC(=O)[C@@H](N)Cc1ccc(O)c(O)c1 [etilevodopa] | 3.02% (inactive)
CCN(c1cc(-c2ccc(CN3CCOCC3)cc2)cc(C(=O)NCc2c(C)cc(C)[nH]c2=O)c1C)C1CCOCC1 [tazemetostat] | 2.86% (inactive)
CCCc1c2oc(C(=O)O)cc(=O)c2cc2c(=O)cc(C(=O)O)n(CC)c12 [nedocromil] | 2.42% (inactive)
CC(C)[C@H]1C(=O)N[C@@H](CCCNC(=N)N)C(=O)NCC(=O)N[C@@H](CC(=O)O)C(=O)N[C@H](Cc2ccccc2)C(=O)N1C [cilengitide] | -2.16% (inactive)
O=C(CN1CCN(Cc2ccc3c(c2)OCO3)CC1)N1c2ccccc2Sc2ccccc21 [fenoverine] | 0.16% (inactive)
O=C(NNc1nc2cc(F)ccc2n2cccc12)c1cnccn1 | -2.31% (inactive)

Same assay, conditions: 8.33 nM; 48 h

SMILES | inhibition of SARS-CoV-2 cytopathic effect
C[C@H](Cc1ccc(OCC(=O)O)cc1)NC[C@H](O)c1cccc(Cl)c1 | 0.79% (inactive)
COc1cc2ncnc(Sc3nnc(C)s3)c2cc1OC | 0.72% (inactive)
C[C@H](CSC(=O)c1ccccc1)C(=O)N1C[C@@H](Sc2ccccc2)C[C@H]1C(=O)O [zofenopril-calcium] | -2.52% (inactive)
Cc1ccccc1-c1cc(N2CCN(C)CC2)ncc1N(C)C(=O)C(C)(C)c1cc(C(F)(F)F)cc(C(F)(F)F)c1 [netupitant] | 0.01% (inactive)
Oc1ccc(O)cc1 [hydroquinone] | 2.88% (inactive)
CN(C)CCN1C(=O)c2cccc3cc(NC(N)=O)cc(c23)C1=O [unbs-5162] | 4.76% (inactive)
CC1(COc2ccc(CC3SC(=O)NC3=O)cc2)CCCCC1 (stereo unspecified) [ciglitazone] | -3.35% (inactive)
CCN(Cc1ccc(Cl)nc1)/C(=C/[N+](=O)[O-])NC [nitenpyram] | -0.17% (inactive)
N=C(N)N/N=C/c1c(Cl)cccc1Cl [guanaben-acetate] | -0.46% (inactive)
CO[C@@H]1[C@H](O)[C@@H](CO)O[C@H]1n1cnc2c(NC3CCCCC3)ncnc21 | 1.94% (inactive)
CN1CCC(=C2c3ccccc3CC(=O)c3sccc32)CC1 [ketotifen] | 4.8% (inactive)
CCOC(=O)C1=C[C@@H](OC(CC)CC)[C@H](NC(C)=O)[C@@H](N)C1 [oseltamivir-phosphate] | -6.65% (inactive)
CCCc1nc(C(C)(C)O)c(C(=O)O)n1Cc1ccc(-c2ccccc2-c2nnn[nH]2)cc1 [olmesartan] | -1.22% (inactive)
O=C1CS[C@@H](c2ccccc2Cl)c2cc(Cl)ccc2N1 (racemic) | -2.6% (inactive)
COc1cc(/C=C(\C#N)C(N)=O)cc(CSc2nc3ccccc3s2)c1O [tyrphostin-AG-825] | 1.12% (inactive)
COc1cc(C(=O)N2CCC(N3CCN(C)CC3)CC2)ccc1Nc1ncc2c(n1)N(C)c1ccccc1C(=O)N2C | -0.23% (inactive)
O=C1NC(=O)[C@@]2(CCOc3ccc(F)cc32)N1 [sorbinil] | -2.13% (inactive)
OCCCNc1cc(-c2ccnc(Nc3cccc(Cl)c3)n2)ccn1 | -0.77% (inactive)
CN1CCC(CNc2ccc3ncc(-c4cccc(OC(F)(F)F)c4)n3n2)CC1 | 5.2% (inactive)

SMILES | inhibition of SARS-CoV-2 cytopathic effect
CC1CCC(NC(=O)N(CCCl)N=O)CC1 (stereo unspecified) [semustine] | 1.15% (inactive)
O=C(NC1CCC1)c1ccc(C#Cc2cccc(F)c2)nc1 | -1.61% (inactive)
O=C(/C=C/c1ccc2c(c1)OCO2)N1CCCCC1 [ilepcimide] | 0.26% (inactive)
COCC(=O)O[C@]1(CCN(C)CCCc2nc3ccccc3[nH]2)CCc2cc(F)ccc2[C@@H]1C(C)C [mibefradil] | 0.22% (inactive)
CC[N+](C)(CC)CCOC(=O)C(O)(c1ccccc1)C1CCCCC1 (stereo unspecified) [oxyphenonium] | -1.33% (inactive)
CN1Cc2ccccc2[C@@H]2c3cccc4[nH]cc(c34)C[C@H]21 | 0.93% (inactive)
Cc1ccc(C[N+](C)(C)C)o1 [5-methylfurmethiodide] | -0.75% (inactive)
O=C(O)CCCCCCNC1c2ccccc2CCc2ccccc21 [amineptine] | -0.3% (inactive)
c1cc(-c2cnn3cc(-c4ccc(OCCN5CCCCC5)cc4)cnc23)ccn1 [dorsomorphin] | -0.08% (inactive)
O=c1cccc2n1C[C@@H]1CNC[C@H]2C1 [cytisine] | 0.43% (inactive)
CC[C@H]1CN2CCc3cc(OC)c(OC)cc3[C@@H]2C[C@@H]1C[C@H]1NCCc2cc(OC)c(OC)cc21 [emetine] | 2.17% (inactive)
CCNC(C)CN1CCc2c(c(=O)oc3ccccc23)C1 (stereo unspecified) | 0.86% (inactive)
N#C/C(=C\c1cn(-c2ccccc2)c2ccccc12)C(=O)O | -0.12% (inactive)
CCOC(=O)[C@@H](N)Cc1ccc(O)c(O)c1 [etilevodopa] | 1.51% (inactive)
CCN(c1cc(-c2ccc(CN3CCOCC3)cc2)cc(C(=O)NCc2c(C)cc(C)[nH]c2=O)c1C)C1CCOCC1 [tazemetostat] | 0.49% (inactive)
CCCc1c2oc(C(=O)O)cc(=O)c2cc2c(=O)cc(C(=O)O)n(CC)c12 [nedocromil] | 1.24% (inactive)
CC(C)[C@H]1C(=O)N[C@@H](CCCNC(=N)N)C(=O)NCC(=O)N[C@@H](CC(=O)O)C(=O)N[C@H](Cc2ccccc2)C(=O)N1C [cilengitide] | -0.5% (inactive)
O=C(CN1CCN(Cc2ccc3c(c2)OCO3)CC1)N1c2ccccc2Sc2ccccc21 [fenoverine] | -2.81% (inactive)
O=C(NNc1nc2cc(F)ccc2n2cccc12)c1cnccn1 | 0.82% (inactive)
